The list shows a part of the results. The source made the active and inactive calls.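 How the source made its calls, unless noted: active means GFP response above 150% of the DMSO level; inconclusive means fewer than 70 events counted for a yeast strain; inactive means the rest.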
Experiments:
[1] = hit retest on RPL19A-GFP reporter strain – cell-based, S. cerevisiae, flow cytometry, cherry picks, mother/daughter gates, confirmation (AID 2270;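 active means GFP response below 50% of the DMSO control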); conditions: 3 h, at 10 µM, stronger effect = lower value, 100 = same GFP as DMSO wells
[2] = yeast TOR pathway reporter LAP4-GFP change – cell-based, cherry picks, flow cytometry, mother/daughter gates, confirmation (AID 2271;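 active means GFP response above 150% of the DMSO control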;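 further: ratio of sample to DMSO plate mean so 100% equals DMSO level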); conditions: S. cerevisiae LAP4-GFP strain, 3 h, at 10 µM, stronger effect = higher value, 100 means same as DMSO control
[3] = TOR pathway reporter MEP2-GFP, retest of hits – S. cerevisiae, flow cytometry GFP, cherry picks, confirmation (AID 2272;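 active means GFP response above 150% of the DMSO control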;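 further: ratio of well signal to plate DMSO mean so 100% equals DMSO level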); conditions: S. cerevisiae MEP2-GFP strain, 3 h, at 10 µM, stronger effect = higher value
[4] = yeast AGP1-GFP fluorescence change, single-dose – cell-based, flow cytometry, S. cerevisiae, cherry picks, confirmation (AID 2273);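 further: median GFP channel fluorescence over the whole cell population gate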; conditions: S. cerevisiae AGP1-GFP strain, 3 h, at 10 µM
[5] = TOR pathway CIT2 reporter hit retest – S. cerevisiae, GFP fusion, cherry picks, mother/daughter gates, confirmation (AID 2274); conditions: S. cerevisiae CIT2-GFP strain, flow cytometry, 3 h, at 10 µM, stronger effect = higher value
[6] = green-channel fluorescence artefact in S. cerevisiae – s288c strain, artefact control for yeast TOR pathway GFP screen, dose response (AID 2757;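 active means fluorescence span over the dose series, or activity score, above about 33, limit read from the data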;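 further: thousands of bead-calibrated equivalent soluble fluorophore molecules from median cell fluorescence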); conditions: 520 nm autofluorescence, flow cytometry, 3 h, at 33 µM, stronger effect = higher value, zero means same as solvent-only cells
[7] = reduced mouse 2C T cell binding to pMHC/ICAM-1 vesicles – MLPCN validation set, flow cytometry, LFA-1/ICAM-1 modulator project, pilot screen (AID 2523;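 active means response below a set limit, under 55% cells CD8-positive and vesicle-bound, and CD8 cells' 90th-percentile brightness under 279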;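 on vesicle binding response: mean PE anti-B7-1 fluorescence of CD8+ cells relative to row control; 100% = QL9-loaded vesicles with DMSO vehicle in the same plate row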); conditions: 2C mouse CD8+ T cells, at 7 µM, stronger effect = lower value; double positive events: measured here: CD8+/vesicle+ event percentage
[8] = biological target: Integrin beta-1 (Homo sapiens) + Integrin alpha-4 (Homo sapiens) (UniProt P13612+P05556); assay: alpha4beta1 integrin LIBS antibody binding reduction – U937 cells, HUTS-21 mAb, flow cytometry, validation set, VLA-4 allosteric modulator project, pilot screen (AID 2674;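 active means inhibition above 50%, about 3 SD of the validation set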;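 further: antibody binding induced by the VLA-4 ligand LDV present at three times its Kd; 0% = LDV ligand with antibody and no compound and 100% = antibody without LDV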); conditions: HUTS-21 LIBS mAb binding, at 6.7 µM, stronger effect = higher value, binding induced by LDV ligand
Integrin beta-1 (Homo sapiens) + Integrin alpha-4 (Homo sapiens), sequence (P05556 whole entry, looked up): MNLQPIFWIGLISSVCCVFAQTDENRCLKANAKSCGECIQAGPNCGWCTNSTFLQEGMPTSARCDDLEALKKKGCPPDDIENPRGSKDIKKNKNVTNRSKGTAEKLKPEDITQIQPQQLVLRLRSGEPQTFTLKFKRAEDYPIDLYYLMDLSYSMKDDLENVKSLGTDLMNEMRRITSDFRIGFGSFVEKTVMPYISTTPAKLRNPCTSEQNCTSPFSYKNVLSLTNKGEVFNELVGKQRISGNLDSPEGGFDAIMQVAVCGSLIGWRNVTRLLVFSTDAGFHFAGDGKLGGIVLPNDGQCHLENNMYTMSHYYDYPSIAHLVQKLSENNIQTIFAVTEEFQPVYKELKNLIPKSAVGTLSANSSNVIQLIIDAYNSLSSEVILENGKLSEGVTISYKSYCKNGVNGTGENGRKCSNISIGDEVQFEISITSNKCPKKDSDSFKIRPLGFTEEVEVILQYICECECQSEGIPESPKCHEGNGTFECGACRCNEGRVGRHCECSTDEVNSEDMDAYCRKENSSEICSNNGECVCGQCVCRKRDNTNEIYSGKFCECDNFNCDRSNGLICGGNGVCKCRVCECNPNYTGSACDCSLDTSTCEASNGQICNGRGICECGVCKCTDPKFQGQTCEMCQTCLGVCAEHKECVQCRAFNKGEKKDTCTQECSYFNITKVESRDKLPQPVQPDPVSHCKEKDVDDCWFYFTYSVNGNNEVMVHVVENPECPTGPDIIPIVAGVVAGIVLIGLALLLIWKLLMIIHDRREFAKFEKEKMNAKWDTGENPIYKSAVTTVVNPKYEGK
Integrin beta-1 (Homo sapiens) + Integrin alpha-4 (Homo sapiens), sequence (P13612 whole entry, looked up): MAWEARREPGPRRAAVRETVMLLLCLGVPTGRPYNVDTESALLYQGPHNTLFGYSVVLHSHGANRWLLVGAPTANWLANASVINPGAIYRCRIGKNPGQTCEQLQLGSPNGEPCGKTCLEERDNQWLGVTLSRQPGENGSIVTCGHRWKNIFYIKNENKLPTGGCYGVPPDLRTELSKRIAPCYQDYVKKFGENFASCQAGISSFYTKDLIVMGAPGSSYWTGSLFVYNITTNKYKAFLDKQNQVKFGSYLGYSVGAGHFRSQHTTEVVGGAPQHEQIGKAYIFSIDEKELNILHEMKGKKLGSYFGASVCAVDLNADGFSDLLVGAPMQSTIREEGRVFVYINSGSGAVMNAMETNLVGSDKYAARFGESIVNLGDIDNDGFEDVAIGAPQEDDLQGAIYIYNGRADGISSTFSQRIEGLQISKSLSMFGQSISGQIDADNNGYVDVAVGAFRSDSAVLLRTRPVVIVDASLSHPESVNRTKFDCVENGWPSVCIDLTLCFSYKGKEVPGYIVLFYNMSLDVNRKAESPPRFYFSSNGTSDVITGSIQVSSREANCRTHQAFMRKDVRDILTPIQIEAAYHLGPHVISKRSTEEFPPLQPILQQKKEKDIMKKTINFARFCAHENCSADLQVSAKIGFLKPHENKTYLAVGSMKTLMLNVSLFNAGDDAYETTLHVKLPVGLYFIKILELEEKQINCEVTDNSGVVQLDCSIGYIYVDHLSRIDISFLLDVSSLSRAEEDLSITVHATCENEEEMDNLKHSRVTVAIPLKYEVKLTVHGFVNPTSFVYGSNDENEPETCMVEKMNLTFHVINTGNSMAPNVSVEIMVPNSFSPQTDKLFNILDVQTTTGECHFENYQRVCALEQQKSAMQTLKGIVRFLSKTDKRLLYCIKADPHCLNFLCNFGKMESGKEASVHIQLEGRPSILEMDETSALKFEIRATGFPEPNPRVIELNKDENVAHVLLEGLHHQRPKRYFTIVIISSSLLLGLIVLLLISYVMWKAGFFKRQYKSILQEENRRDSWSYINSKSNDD

[9] = calorie-restriction mimetic ROS inhibitors, yeast – validation compound set, pilot screen (AID 2706;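 active means superoxide response below 65% of plate, a cut near 3 SD across the whole screen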;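 further: yeast exposed to compound for one week at 30 degrees C before staining; 100% = mean of all compound wells on the same plate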); conditions: S. cerevisiae aging, superoxide DHE fluorescence; at 10 µM, stronger effect = lower value
[10] = biological target: Beta-adrenergic receptor kinase 1 (Homo sapiens) (UniProt P25098); assay: GRK2 binders displacing RNA aptamer, biochemical, validation, human GRK2, bead flow cytometry (AID 488806;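 active means aptamer binding inhibition above 30%, about 3 SD of noise from non-fluorescent compounds; inactive means inhibition at or below 30%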); conditions: bead-bound GRK2, FAM-aptamer displacement, at 10 µM, stronger effect = higher value
Beta-adrenergic receptor kinase 1 (Homo sapiens), sequence (P25098 whole entry, looked up): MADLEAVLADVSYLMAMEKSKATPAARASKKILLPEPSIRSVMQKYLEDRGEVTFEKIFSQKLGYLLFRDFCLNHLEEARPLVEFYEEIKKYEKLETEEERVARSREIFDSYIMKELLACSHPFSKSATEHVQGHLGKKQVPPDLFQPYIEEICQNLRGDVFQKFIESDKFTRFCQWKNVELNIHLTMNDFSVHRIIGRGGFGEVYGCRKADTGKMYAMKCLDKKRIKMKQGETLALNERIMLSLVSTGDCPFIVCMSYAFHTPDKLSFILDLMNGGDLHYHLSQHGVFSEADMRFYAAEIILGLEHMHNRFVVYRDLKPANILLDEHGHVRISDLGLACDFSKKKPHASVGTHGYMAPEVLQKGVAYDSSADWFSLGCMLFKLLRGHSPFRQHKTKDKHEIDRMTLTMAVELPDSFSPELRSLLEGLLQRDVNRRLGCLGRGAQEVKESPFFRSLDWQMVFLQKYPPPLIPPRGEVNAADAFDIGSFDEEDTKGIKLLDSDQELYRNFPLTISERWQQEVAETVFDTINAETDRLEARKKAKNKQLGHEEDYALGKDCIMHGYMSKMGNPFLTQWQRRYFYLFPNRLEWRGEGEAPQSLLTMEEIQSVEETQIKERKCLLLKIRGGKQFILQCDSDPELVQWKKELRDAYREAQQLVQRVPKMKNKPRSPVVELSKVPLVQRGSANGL

[11] = biological target: AP-2 complex subunit beta (Homo sapiens) (UniProt P63010); assay: beta-arrestin/AP2 interaction blockers – biochemical, validation set, GST-AP2 beads, flow cytometry, pilot screen (AID 504541;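 active means inhibition above 54%, about 3 SD of non-fluorescent compounds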;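 further: AP2 carries R879A mutation and is captured from E. coli lysate; bead-bound FITC arrestin peptide fluorescence measuring arrestin peptide binding to AP2; 0% = DMSO wells and 100% = excess unlabeled arrestin peptide control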); conditions: FITC arrestin peptide, at 10 µM, stronger effect = higher value, AP2 beta2 appendage fragment, R879A mutant
AP-2 complex subunit beta (Homo sapiens), sequence (P63010 whole entry, looked up, the tested form may be a part, one chain of several): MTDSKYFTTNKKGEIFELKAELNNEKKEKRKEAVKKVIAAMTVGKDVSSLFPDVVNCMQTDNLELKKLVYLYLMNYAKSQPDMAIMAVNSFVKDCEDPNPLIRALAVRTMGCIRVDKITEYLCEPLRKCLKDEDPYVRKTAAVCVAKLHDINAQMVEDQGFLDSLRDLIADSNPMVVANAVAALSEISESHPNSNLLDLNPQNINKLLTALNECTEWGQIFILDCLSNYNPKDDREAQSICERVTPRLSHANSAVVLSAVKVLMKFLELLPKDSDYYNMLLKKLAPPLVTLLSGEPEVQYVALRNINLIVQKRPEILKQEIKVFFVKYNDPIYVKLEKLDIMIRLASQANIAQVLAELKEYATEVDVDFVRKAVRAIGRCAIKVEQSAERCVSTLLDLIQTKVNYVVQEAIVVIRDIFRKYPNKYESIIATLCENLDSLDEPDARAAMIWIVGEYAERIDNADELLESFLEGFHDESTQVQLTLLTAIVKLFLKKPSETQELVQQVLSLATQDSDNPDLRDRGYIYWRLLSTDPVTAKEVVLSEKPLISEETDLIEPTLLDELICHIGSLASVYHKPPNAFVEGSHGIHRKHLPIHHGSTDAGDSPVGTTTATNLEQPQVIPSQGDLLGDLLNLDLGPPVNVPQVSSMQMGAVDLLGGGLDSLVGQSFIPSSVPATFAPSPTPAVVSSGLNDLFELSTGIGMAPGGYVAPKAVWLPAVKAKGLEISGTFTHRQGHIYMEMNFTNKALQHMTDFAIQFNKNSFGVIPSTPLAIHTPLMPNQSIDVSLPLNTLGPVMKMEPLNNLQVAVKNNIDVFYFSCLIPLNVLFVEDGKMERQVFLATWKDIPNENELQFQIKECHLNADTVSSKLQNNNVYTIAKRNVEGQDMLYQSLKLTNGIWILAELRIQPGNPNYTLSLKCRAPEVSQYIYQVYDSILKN

[12] = cytosolic pH regulators acting via V-ATPase – S. cerevisiae, pHLuorin, HTS validation (AID 504600; in the data active means response above about 15%;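 further: plate controls were DMSO for no effect and reference compound for full effect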); conditions: V-ATPase proton transport, at 10 µM, stronger effect = higher value
[13] = test system: anti-desmoglein-3 scFv antibody binding to human DSG3; assay: blockers of pathogenic pemphigus antibody–desmoglein-3 binding – biochemical, validation compound set, bead-based, flow cytometry, pilot screen (AID 588368;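 active means binding below the plate cutoff, the plate median minus 3 SD, with a reading above zero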;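 further: signal is the median channel fluorescence of bead-bound GFP antibody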); conditions: Protein G beads, DSG3-Fc, scFv-GFP binding, at 10 µM, stronger effect = lower value
[14] = Nile Red efflux blockade in pump-expressing yeast – validation compound set, multiplex, phenotypic, pilot screen (AID 588506;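 active means efflux inhibition above 0.42, the validation set average plus 4 SD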;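 further: Nile Red retained in cells so higher fluorescence means more efflux inhibition; 0 = negative control wells and 1 = enniatin B 25 µM full block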); conditions: S. cerevisiae pump-expressing triplex, Nile Red efflux flow cytometry; at 10 µM; stronger effect = higher value; the pumps come from Candida albicans
[15] = biological target: ATP-binding cassette sub-family B member 6 (Homo sapiens) (UniProt Q9NP58); assay: blockers of ABCB6-driven porphyrin uptake – K562-ABCB6 cells, flow cytometry, validation set, pilot screen (AID 588550;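 active means inhibition above the screen-wide mean plus 3 SD, about 51%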;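 further: 0% = DMSO wells and 100% = benzethonium chloride 70 µM positive control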); conditions: K562-ABCB6 porphyrin accumulation, 1 h, at 10 µM, stronger effect = higher value
ATP-binding cassette sub-family B member 6 (Homo sapiens), sequence (Q9NP58 whole entry, looked up): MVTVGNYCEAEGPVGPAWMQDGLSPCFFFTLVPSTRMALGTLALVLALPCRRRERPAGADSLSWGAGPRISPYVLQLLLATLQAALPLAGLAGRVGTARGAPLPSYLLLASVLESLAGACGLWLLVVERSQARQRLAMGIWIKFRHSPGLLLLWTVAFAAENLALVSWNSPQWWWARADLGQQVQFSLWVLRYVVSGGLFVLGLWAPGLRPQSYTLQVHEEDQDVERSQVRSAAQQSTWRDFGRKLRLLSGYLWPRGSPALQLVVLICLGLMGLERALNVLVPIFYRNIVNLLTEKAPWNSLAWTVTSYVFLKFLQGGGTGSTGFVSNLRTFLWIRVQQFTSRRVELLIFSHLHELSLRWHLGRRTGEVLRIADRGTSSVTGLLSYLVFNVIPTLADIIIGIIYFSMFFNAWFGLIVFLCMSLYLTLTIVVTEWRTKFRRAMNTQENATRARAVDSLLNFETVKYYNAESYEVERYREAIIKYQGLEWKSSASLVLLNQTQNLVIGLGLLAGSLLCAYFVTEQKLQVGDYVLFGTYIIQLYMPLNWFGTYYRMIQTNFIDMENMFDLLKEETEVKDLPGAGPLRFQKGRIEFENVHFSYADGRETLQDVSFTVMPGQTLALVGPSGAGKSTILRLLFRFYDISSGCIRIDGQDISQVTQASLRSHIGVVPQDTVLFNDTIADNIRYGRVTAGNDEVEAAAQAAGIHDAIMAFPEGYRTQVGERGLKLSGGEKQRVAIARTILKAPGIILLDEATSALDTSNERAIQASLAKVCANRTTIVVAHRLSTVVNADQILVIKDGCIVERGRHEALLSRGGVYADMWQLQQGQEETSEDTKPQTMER

[16] = AML differentiation inducers, ER-HoxA9 marrow cells – cell-based, GFP/MAC1 double positive, flow cytometry, validation set, primary screen (AID 588685;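 active means differentiation response of at least 50%, scaled between solvent and reference control, from cells with both markers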;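 further: compound exposure lasts four days before antibody staining and flow analysis; 0% = DMSO wells and 100% = 5 µM fulvestrant positive control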); conditions: stronger effect = higher value, normalized: vehicle 0, fulvestrant 100
[17] = measured here: daughter cell gate
[18] = measured here: mother cell gate
[19] = measured here: daughter cell gate response
[20] = measured here: mother cell gate response

Cc1cc(C)nc(S/C=C/C(=O)c2ccccc2)n1
GFP response vs DMSO [1]: 100% (inactive) | GFP response vs DMSO [1, 17]: 101% | GFP response vs DMSO [1, 18]: 98% | GFP response relative to DMSO [2]: 169% (active) | GFP response relative to DMSO [2, 19]: 151% | GFP response relative to DMSO [2, 20]: 191% | GFP response vs DMSO [3]: 121% (inactive) | GFP response, % of DMSO [4]: 107% (inactive) | GFP response, % of DMSO [5]: 92.2% (inactive) | GFP response, % of DMSO [5, 17]: 98.4% | GFP response, % of DMSO [5, 18]: 83.8% | fluorescence change (kMESF span) [6]: 1.02 (inactive)

CCn1c(/C=C/c2ccc([N+](=O)[O-])o2)nc2ccccc2c1=O
GFP response vs DMSO [1]: 144% (inactive) | GFP response vs DMSO [1, 17]: 143% | GFP response vs DMSO [1, 18]: 135% | GFP response relative to DMSO [2]: 347% (active) | GFP response relative to DMSO [2, 19]: 336% | GFP response relative to DMSO [2, 20]: 334% | GFP response vs DMSO [3]: 418% (active) | GFP response, % of DMSO [4]: 131% (inactive) | GFP response, % of DMSO [5]: 278% (active) | GFP response, % of DMSO [5, 17]: 289% | GFP response, % of DMSO [5, 18]: 251% | fluorescence change (kMESF span) [6]: 108 (active)

O=C(Nc1ccccc1)c1nnsc1S(=O)(=O)c1ccc(Cl)cc1
GFP response vs DMSO [1]: 73.3% (inactive) | GFP response vs DMSO [1, 17]: 87.8% | GFP response vs DMSO [1, 18]: 61.5% | GFP response relative to DMSO [2]: 164% (active) | GFP response relative to DMSO [2, 19]: 92.8% | GFP response relative to DMSO [2, 20]: 206% | GFP response vs DMSO [3]: 144% (inactive) | GFP response, % of DMSO [4]: 87.7% (inactive) | GFP response, % of DMSO [5]: 95.5% (inactive) | GFP response, % of DMSO [5, 17]: 93.6% | GFP response, % of DMSO [5, 18]: 84.3% | fluorescence change (kMESF span) [6]: 1.31 (inactive)

COc1ccc(C(=O)NC(=S)NNC(=O)CCc2ccccc2)cc1
GFP response vs DMSO [1]: 106% (inactive) | GFP response vs DMSO [1, 17]: 104% | GFP response vs DMSO [1, 18]: 106% | GFP response relative to DMSO [2]: 188% (active) | GFP response relative to DMSO [2, 19]: 173% | GFP response relative to DMSO [2, 20]: 189% | GFP response vs DMSO [3]: 116% (inactive) | GFP response, % of DMSO [4]: 87.7% (inactive) | GFP response, % of DMSO [5]: 101% (inactive) | GFP response, % of DMSO [5, 17]: 104% | GFP response, % of DMSO [5, 18]: 93.3% | fluorescence change (kMESF span) [6]: 0.3 (inactive)

CCCCC(=O)O[C@]1(C(=O)CO)CC[C@H]2[C@@H]3CCC4=CC(=O)CC[C@]4(C)[C@H]3[C@@H](O)C[C@@]21C
GFP response vs DMSO [1]: 96.8% (inactive) | GFP response vs DMSO [1, 17]: 96.4% | GFP response vs DMSO [1, 18]: 99% | GFP response relative to DMSO [2]: 101% (inactive) | GFP response relative to DMSO [2, 19]: 101% | GFP response relative to DMSO [2, 20]: 99.3% | GFP response vs DMSO [3]: 105% (inactive) | GFP response, % of DMSO [4]: 99.3% (inactive) | GFP response, % of DMSO [5]: 101% (inactive) | GFP response, % of DMSO [5, 17]: 101% | GFP response, % of DMSO [5, 18]: 101% | double positive events [7]: 62.4% | vesicle binding response [7]: 271% (inactive) | inhibition [8]: 4.42% (inactive) | superoxide response (% of plate) [9]: 83.1% (inactive) | aptamer binding inhibition [10]: 2% (inactive) | inhibition [11]: -7.47% (inactive) | response [12]: -1.11% (inactive) | binding (% of control) [13]: 101% (inactive) | efflux inhibition (fraction of control) [14]: 0.1 (inactive) | inhibition [15]: 9% (inactive) | differentiation response [16]: -6.66% (inactive)

O=c1[nH]c(-c2ccccn2)nc(C(F)(F)F)c1Br
GFP response vs DMSO [1]: 110% (inactive) | GFP response vs DMSO [1, 17]: 102% | GFP response vs DMSO [1, 18]: 101% | GFP response relative to DMSO [2]: 247% (active) | GFP response relative to DMSO [2, 20]: 219% | GFP response vs DMSO [3]: 118% (inactive) | GFP response, % of DMSO [4]: 91.2% (inactive) | GFP response, % of DMSO [5]: 112% (inactive) | GFP response, % of DMSO [5, 17]: 106% | GFP response, % of DMSO [5, 18]: 103%

Nc1c(C(=O)c2cccs2)sc2nsc(SCCN3CCCCC3)c12
GFP response vs DMSO [1]: 114% (inactive) | GFP response vs DMSO [1, 17]: 110% | GFP response vs DMSO [1, 18]: 118% | GFP response relative to DMSO [2]: 142% (inactive) | GFP response relative to DMSO [2, 19]: 128% | GFP response relative to DMSO [2, 20]: 158% | GFP response vs DMSO [3]: 241% (active) | GFP response, % of DMSO [4]: 107% (inactive) | GFP response, % of DMSO [5]: 160% (active) | GFP response, % of DMSO [5, 17]: 149% | GFP response, % of DMSO [5, 18]: 173% | fluorescence change (kMESF span) [6]: 17.9 (inactive)
